# Results taken from PubChem BioAssay AID602397 (The Scripps Research Institute Molecular Screening Center, 2012).
# Some of the results follow. A number with no mark means an inactive call. No rule for the calls is given here.
# Test: quenching of GFP signal – biochemical, fluorescence, dose response, artefact control for Rin1-Abl interaction inhibitor project, late-stage follow-up (AID 602397)
# Settings: GFP fluorescence quenching counterscreen
compound,measurement,value
CN(Cc1c(F)cccc1Cl)C(=O)CNC(=O)c1ccc2c(c1)OCO2,IC50,> 67.5 µM
